How the values were obtained:
Assay in all cases: log2 ratio of Biotin-Ahx-Ub-VS probe labelling (fragment/DMSO); higher = less target engagement (more negative = stronger competition), active = hit call of the paper (q ≤ 0.05, log2 ratio ≤ -1)
Conditions in all cases: compound concentration: 200 uM; treatment time: 3 h
[1] = target: USP34 (UniProt Q70CQ2)
How it was run: (§1)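 In triplicate, 495 µg of HEK293T lysate per sample was incubated with fragment at 200 µM or vehicle for 3 h. Biotin-Ahx-Ub-VS was then added to 0.5 µM final for 1 h, and labelled DUBs were captured with NeutrAvidin, digested with LysC and trypsin, and measured by diaPASEF LC-MS/MS. Data are average log2 fragment/vehicle ratios by unpaired t-test from global-median-normalised Spectronaut label-free quantities, restricted to proteins with ≥2 unique peptides.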

[2] = target: T1, USP36 (UniProt Q9P275)
T1 sequence (whole entry): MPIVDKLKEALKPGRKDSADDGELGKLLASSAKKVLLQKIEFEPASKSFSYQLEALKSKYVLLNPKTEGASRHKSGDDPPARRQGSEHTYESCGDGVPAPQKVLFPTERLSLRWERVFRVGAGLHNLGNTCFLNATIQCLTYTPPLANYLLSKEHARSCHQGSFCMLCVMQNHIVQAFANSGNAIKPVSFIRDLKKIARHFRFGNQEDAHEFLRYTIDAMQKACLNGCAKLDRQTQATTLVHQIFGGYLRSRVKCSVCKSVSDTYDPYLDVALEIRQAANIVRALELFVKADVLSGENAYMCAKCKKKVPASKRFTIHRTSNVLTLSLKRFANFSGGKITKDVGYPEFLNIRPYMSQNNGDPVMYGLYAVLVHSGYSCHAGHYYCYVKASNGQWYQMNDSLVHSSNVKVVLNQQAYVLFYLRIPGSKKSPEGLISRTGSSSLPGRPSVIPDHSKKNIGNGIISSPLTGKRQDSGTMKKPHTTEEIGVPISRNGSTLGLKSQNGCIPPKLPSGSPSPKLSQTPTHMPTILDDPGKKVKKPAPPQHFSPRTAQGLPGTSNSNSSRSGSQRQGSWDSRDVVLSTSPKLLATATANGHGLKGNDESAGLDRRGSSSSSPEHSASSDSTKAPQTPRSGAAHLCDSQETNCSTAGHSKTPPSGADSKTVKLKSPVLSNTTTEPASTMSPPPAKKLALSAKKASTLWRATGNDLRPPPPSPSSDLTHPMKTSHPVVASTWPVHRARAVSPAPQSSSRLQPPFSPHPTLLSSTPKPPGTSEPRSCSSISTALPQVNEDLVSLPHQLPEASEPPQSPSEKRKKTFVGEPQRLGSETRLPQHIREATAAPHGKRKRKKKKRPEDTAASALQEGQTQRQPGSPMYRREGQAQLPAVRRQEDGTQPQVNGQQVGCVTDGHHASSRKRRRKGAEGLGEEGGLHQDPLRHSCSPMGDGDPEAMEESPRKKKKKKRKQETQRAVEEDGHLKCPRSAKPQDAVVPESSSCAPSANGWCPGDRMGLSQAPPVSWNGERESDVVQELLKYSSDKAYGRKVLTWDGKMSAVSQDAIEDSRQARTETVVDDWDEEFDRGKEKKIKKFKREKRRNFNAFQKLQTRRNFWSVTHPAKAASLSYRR
How it was run: as §1

[3] = target: T2, USP38 (UniProt Q8NB14)
T2 sequence (whole entry): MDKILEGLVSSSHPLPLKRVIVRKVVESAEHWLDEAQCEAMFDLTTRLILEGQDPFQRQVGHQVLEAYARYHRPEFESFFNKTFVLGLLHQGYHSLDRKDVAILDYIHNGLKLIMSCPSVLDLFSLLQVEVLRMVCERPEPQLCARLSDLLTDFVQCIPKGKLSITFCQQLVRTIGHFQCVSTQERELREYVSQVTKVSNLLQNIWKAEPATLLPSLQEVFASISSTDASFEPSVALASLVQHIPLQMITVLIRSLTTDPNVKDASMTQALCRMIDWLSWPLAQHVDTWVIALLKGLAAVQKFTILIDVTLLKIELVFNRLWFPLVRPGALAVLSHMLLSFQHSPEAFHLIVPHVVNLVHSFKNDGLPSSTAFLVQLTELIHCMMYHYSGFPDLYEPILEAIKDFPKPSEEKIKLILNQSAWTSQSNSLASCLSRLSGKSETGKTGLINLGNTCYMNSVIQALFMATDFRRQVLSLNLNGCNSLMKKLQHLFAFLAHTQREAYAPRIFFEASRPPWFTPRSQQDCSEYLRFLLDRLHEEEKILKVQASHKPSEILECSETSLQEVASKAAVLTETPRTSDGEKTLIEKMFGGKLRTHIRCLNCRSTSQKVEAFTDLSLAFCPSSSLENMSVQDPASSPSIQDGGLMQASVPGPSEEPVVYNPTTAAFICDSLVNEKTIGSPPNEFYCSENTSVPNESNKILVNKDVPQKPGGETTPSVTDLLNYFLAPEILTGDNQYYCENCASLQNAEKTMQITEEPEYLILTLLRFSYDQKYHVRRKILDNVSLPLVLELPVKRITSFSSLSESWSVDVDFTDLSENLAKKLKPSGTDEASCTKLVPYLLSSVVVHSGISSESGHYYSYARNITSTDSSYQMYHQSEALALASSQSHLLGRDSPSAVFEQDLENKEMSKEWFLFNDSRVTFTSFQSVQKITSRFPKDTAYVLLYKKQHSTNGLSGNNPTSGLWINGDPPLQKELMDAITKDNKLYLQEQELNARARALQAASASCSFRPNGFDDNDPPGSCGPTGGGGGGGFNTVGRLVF
How it was run: as §1

[4] = target: T3, USP39 (UniProt Q53GS9)
T3 sequence (whole entry): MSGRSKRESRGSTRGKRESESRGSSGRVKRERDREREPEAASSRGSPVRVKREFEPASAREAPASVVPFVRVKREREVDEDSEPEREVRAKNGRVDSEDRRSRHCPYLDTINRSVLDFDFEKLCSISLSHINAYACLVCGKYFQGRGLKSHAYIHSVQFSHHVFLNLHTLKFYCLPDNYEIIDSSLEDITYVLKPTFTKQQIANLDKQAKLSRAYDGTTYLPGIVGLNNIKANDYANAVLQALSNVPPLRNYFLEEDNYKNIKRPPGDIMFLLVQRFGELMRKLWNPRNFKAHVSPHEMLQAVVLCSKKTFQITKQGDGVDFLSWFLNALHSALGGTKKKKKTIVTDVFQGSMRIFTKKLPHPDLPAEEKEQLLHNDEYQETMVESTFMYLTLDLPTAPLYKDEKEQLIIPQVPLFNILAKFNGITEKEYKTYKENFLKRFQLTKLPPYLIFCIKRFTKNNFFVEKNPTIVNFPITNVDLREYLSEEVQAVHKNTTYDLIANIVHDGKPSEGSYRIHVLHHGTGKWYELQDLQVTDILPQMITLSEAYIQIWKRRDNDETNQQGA
How it was run: as §1

[5] = target: T4, USP4 (UniProt Q13107)
T4 sequence (whole entry): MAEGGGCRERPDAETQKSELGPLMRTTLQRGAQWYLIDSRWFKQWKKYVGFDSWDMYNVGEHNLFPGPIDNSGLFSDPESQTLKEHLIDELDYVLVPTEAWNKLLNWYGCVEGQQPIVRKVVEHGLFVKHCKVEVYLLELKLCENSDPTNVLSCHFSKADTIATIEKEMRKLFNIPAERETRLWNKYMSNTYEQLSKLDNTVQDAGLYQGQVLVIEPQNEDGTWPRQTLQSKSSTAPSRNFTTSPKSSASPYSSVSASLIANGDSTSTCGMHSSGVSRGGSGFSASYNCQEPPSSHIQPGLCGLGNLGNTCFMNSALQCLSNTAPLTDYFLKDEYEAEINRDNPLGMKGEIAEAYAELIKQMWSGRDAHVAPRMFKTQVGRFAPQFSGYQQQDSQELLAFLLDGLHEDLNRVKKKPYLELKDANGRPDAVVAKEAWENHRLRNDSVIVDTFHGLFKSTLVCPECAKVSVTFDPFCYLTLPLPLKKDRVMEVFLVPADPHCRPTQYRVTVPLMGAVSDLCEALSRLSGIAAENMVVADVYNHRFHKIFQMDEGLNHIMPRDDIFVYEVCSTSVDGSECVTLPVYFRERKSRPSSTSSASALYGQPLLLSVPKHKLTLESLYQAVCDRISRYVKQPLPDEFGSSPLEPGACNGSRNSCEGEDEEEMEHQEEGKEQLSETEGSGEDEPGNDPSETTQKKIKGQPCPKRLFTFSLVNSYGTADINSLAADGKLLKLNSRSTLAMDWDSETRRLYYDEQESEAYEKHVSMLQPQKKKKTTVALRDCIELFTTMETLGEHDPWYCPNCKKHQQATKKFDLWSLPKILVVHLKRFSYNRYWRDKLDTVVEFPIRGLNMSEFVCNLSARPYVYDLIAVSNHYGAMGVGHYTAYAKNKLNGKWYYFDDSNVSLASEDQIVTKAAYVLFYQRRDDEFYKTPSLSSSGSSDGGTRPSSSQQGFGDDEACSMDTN
How it was run: as §1

Measured: log2 ratio of Biotin-Ahx-Ub-VS probe labelling

Sequence of USP34 (Q70CQ2 whole entry, the tested form may be a part): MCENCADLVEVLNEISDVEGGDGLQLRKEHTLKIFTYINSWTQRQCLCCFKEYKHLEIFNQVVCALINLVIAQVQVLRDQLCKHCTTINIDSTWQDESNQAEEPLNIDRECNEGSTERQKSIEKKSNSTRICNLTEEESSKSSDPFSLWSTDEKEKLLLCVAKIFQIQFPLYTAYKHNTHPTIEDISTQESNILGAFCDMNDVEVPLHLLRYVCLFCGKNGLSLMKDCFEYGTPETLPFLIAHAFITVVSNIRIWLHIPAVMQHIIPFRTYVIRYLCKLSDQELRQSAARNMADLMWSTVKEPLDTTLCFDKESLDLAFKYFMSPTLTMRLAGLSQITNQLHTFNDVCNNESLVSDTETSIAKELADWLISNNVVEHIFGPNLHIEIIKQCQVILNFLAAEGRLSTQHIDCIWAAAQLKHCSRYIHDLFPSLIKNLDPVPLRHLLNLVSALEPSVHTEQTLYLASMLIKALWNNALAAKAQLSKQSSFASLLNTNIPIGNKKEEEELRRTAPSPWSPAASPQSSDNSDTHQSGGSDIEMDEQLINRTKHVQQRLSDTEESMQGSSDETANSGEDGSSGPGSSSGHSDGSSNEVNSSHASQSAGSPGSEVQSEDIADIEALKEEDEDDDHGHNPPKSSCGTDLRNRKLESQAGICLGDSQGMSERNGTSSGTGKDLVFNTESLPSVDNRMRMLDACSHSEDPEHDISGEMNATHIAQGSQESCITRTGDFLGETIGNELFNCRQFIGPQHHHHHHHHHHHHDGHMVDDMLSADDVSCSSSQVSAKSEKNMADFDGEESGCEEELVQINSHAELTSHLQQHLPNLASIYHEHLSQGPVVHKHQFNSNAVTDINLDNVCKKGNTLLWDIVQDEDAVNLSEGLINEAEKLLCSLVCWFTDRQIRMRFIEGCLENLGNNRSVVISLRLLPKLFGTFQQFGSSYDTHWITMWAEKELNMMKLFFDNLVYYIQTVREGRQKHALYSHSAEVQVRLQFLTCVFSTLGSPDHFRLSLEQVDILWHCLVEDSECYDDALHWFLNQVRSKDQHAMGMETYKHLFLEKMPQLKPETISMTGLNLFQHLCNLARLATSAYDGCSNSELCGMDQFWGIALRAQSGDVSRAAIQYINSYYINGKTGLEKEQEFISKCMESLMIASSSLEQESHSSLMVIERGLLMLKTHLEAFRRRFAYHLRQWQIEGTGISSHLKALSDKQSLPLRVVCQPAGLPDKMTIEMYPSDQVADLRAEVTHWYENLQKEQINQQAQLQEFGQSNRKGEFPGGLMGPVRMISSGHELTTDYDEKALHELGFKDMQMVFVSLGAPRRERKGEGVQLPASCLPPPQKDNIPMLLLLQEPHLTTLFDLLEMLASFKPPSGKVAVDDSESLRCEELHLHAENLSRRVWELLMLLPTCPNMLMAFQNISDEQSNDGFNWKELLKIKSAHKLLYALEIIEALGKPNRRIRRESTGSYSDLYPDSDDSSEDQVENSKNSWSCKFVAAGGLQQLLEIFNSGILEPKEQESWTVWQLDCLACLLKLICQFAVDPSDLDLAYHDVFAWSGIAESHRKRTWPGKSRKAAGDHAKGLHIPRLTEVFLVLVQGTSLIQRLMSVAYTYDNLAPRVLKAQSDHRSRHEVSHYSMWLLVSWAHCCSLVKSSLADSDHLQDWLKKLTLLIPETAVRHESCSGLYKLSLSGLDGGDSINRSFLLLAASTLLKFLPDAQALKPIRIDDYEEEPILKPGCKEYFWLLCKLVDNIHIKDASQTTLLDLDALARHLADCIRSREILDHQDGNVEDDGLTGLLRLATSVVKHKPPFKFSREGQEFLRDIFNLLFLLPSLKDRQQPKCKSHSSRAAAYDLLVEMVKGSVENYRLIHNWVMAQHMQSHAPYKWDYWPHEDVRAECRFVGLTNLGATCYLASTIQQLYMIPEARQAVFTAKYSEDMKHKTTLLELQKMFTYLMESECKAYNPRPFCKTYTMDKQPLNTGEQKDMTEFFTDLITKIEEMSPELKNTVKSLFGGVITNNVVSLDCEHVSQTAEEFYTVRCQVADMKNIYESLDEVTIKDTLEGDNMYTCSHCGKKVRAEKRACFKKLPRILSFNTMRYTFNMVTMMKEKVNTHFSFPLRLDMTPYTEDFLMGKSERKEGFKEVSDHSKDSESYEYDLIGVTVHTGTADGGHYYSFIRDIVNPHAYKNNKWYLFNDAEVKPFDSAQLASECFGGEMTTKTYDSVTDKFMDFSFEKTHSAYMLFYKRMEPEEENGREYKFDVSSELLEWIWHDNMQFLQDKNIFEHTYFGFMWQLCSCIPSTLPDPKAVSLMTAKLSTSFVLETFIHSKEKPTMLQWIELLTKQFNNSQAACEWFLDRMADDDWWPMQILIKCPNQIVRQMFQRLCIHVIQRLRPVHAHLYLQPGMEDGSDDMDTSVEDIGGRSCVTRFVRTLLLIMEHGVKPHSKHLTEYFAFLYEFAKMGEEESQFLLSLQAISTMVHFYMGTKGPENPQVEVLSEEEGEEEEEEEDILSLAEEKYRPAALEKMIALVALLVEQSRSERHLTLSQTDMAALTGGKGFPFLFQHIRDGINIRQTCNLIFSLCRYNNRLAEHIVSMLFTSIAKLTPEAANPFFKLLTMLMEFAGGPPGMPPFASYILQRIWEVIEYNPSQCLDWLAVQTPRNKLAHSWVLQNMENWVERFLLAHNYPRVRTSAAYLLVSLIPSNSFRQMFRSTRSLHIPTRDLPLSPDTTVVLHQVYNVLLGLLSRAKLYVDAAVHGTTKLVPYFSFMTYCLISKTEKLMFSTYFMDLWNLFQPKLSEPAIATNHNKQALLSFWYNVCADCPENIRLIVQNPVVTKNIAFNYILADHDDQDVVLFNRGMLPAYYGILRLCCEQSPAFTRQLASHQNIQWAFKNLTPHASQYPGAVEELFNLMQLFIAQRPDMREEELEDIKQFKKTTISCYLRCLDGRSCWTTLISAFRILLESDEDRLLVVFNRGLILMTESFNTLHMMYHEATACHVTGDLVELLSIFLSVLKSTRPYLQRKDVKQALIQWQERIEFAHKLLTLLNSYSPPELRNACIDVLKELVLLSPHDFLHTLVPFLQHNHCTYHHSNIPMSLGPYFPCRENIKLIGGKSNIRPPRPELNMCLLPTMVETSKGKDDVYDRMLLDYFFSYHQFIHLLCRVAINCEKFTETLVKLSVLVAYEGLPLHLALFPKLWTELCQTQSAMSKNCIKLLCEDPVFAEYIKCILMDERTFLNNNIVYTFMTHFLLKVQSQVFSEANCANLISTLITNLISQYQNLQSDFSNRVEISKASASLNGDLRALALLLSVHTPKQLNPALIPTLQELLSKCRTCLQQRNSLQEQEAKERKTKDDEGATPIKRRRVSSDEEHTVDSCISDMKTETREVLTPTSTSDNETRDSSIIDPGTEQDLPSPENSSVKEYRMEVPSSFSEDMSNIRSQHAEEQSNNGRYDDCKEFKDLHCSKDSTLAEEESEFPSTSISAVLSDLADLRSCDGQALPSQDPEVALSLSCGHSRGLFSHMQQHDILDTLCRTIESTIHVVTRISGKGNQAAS

O=C(CCl)Nc1ccc(F)cc1F
inactive: [1] -0.242 | [2] -0.306 | [3] 0.102 | [4] 0.37 | [5] -0.0254

Source: the supplement of paper PMC11732987, “Enantioselective OTUD7B fragment discovery through chemoproteomics screening and high-throughput optimisation” (Communications Chemistry, 2025)
